# Hits are enriched below; roughly 11% of the tested compounds scored in any of these assays.
# HPGD inh = blocks human HPGD enzyme activity | Potency, µM, for the others: top-dose activity change, negative = inhibition, hits mostly inhibitors | AID 894 | purified HPGD, NADH fluorescence kinetic, PGE2 substrate | 150,000 compounds, 4.3% hits; also: potency is read from the fitted curve at half-maximal effect; % is scaled to controls: 0 for no effect and ±100 for the full control effect
# Target sequence (P15428 whole entry, looked up): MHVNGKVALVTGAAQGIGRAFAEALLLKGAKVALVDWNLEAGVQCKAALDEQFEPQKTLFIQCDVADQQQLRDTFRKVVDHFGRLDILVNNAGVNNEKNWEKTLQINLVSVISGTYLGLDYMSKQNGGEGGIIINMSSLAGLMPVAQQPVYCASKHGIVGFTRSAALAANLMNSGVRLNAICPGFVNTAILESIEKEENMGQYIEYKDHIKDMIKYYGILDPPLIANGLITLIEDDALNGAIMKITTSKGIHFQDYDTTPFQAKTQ
#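 NADH formation kinetics: reaction with 30 uM PGE2 and 1 mM NAD+ (final), 20 nM enzyme, Tris-HCl pH 8 with Tween 20, after 15 min compound preincubation at room temperature. Fluorescence change, last versus first of five reads.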
# HTT cytoprotect = protects HTT-Q103 PC12 cells, measured by ATP | PC12 HTT-Q103 induced, cytoprotection, ATP luminescence, 40 h | Potency, µM (series often up to 56.4 µM), for the others: cytoprotection (ATP increase), actives largely listed as activators | 230,000 compounds, 0.14% hits | AID 1471; active = well fitted curve in the direction sought with a large enough effect; inconclusive = small, poorly fitted or top-dose-only effect, or another doubt; inactive = no such curve, though single readings can be large; an effect the other way counts as inactive or inconclusive; also: potency is read from the fitted curve at half-maximal effect; % of control where 0% means no effect; nearly all actives have a fitted effect of over 45% in size
#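 Rat PC12, Q103 Htt exon1-GFP fusion, ecdysone promoter; tebufenozide inducer 100 nM final; compound titration; qHTS, 1500 cells/well; ATPlite luminescent read.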
# PNC assembly inh = perinucleolar compartment assembly inhibition. PC3M PTB-GFP, PNC prevalence imaging, 16 h; active compounds read low. activity change (PNC), negative = inhibition, % at 10 µM. 140,000 compounds, 3.1% hits. AID 2417;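 active = readout at or below -70, meaning at least 70% loss of cells showing the perinucleolar compartment, a nuclear body marking cancer cells; inconclusive = readout between -30 and a set limit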;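 also: plate controls were DMSO wells for no effect and camptothecin positive control wells for full effect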
#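 Compounds are pinned in duplicate onto adhered PC3M cells stably expressing GFP-tagged PTB and incubated 16 h at 37 C. Cells are then fixed, nuclei stained with Hoechst, and PNC-positive cells counted.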
# ALDH1A1 inh = ALDH1A1 (human) enzyme inhibition. Purified ALDH1A1, NADH fluorescence, propionaldehyde substrate. Potency, µM (series often up to 75.3 µM), for the others: at the highest dose activity, negative = inhibition, actives largely listed as inhibitors. 220,000 compounds, 7.3% hits. AID 1030;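 also: potency is read from the fitted curve at half-maximal effect; plate controls were no enzyme wells and a reference inhibitor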
# HttQ103 aggreg = inhibitors of mutant huntingtin aggregate formation in PC12 cells | PC12 HttQ103-GFP aggregates, Acumen cytometry, 40 h | 220,000 compounds, 1.1% hits | Potency, µM (series often up to 46.1 µM), without a hit: top-dose activity change, negative = inhibition, hits mostly inhibitors; active = well fitted curve in the direction sought with a large enough effect; inconclusive = small, poorly fitted or top-dose-only effect, or another doubt; inactive = no such curve, though single readings can be large; an effect the other way counts as inactive or inconclusive; also: potency is read from the fitted curve at half-maximal effect; % is scaled to controls: 0 for no effect and ±100 for the full control effect; nearly all actives have a fitted effect of over 60% in size
#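 Aggregate formation scored by laser-scanning cytometer (488 excitation, 500–530 emission) in lysed PC12 cells expressing Q103-GFP after 100 nM tebufenozide induction; library tested in dose series, with ATPLite reagent added in the multiplex.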
# RGS12 GoLoco inh = inhibitors of human Gai1-RGS12 GoLoco interaction (red fluorophore). P63096. Gai1:RGS12 GoLoco peptide FP, rhodamine, 10 min. Potency, µM (titrated, usually from 61.6 µM), without a hit: at the highest dose activity, negative = inhibition, hits mostly inhibitors. 230,000 compounds, 0.44% hits. AID 880; active = well fitted inhibition curve with a large enough effect, not every such curve was filed as active; inactive = no such curve, though single readings can be large or run the other way; also: potency is read from the fitted curve at half-maximal effect; % is scaled to controls: 0 for no effect and ±100 for the full control effect; nearly all actives have a fitted effect of over 30% in size
# Target sequence (P63096 whole entry, looked up): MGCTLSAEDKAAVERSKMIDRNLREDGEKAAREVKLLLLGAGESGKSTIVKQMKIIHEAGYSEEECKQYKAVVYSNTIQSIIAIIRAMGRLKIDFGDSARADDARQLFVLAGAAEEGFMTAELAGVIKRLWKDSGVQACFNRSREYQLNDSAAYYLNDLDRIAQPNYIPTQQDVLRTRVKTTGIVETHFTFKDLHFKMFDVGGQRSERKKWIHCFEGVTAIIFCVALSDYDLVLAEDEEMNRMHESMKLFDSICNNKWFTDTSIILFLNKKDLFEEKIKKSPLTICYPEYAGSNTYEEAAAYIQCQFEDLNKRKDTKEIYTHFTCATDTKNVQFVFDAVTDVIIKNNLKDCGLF
# * = called active by the depositor; ? = inconclusive; nt = not tested or not shown; ! = not confirmed by another sample; [ ] = another dose, or the depositor's remark. Unless noted, calls follow the shape of the dose curve; as a rule, active = well fitted inhibition curve with a large enough effect (not every such curve was filed as active); inconclusive = small, poorly fitted or top-dose-only effect, or another doubt; inactive = no such curve, though single readings can be large or run the other way.
SMILES,HPGD inh,HTT cytoprotect,PNC assembly inh,ALDH1A1 inh,HttQ103 aggreg,RGS12 GoLoco inh
BrC(/C=C\c1ccccc1)=N/Nc1nc(N2CCOCC2)nc(N2CCOCC2)n1,nt,15%[10 µM],nt,-6%,2%[9.22 µM],8%
Cc1ccccc1Nc1oc(-c2ccccc2)nc1CCc1ccccc1,-6%,-12%,nt,?,nt,1%
COc1cc2cc(CN(Cc3cccs3)C(=S)Nc3cccc(C)c3)c(=O)[nH]c2cc1OC,-26%,-13%[10 µM],-113*,?,-1%,0%
CCN(c1cccc(C)c1)S(=O)(=O)c1c(C)[nH]c(=O)[nH]c1=O,-5%,2%,19,10%,-3%,-4%
Nc1nc2c(ncn2C2OC(CO)CC2O)c(=O)[nH]1 (stereo not drawn),-11%,nt,nt,2%,nt,4%
O=c1cc2oc3cc(O)c(O)cc3c(-c3ccccc3O)c-2cc1O,nt,-13%[10 µM],nt,nt,-19%[9.22 µM],7.9µM*
Cc1c(C(=O)Nc2nc3ccccc3[nH]2)oc2ccc(Br)cc12,nt,8%[10 µM],-19,6%,-29%,nt
CCOc1ccc(S(=O)(=O)NN)cc1,-1%,3%,-25,2µM*,19%,-4%
Cc1occc1-c1n[nH]c(=S)n1CC(C)C,-22%,6%[10 µM],-94*,4%,-1%,-7%
CCCS(=O)(=O)n1nc(-c2ccc(Br)cc2)cc1N,-10%,3%,-119*,12%,27%,-6%
O=C(CSc1nccc(=O)[nH]1)NCc1ccc(Cl)cc1,nt,-12%,nt,7%,-4%,-5%
O=C(NC(=S)Nc1cccc(CO)c1)c1ccc(-c2ccccc2)cc1,-11%,5%[0.074 µM],?,13µM*,-10%,-4%
O=C1c2cccc(O)c2C(=O)c2c(O)cccc21,35µM*!,-20%,43,?,?,-2%
O=C(Nc1cc(Cl)cc(Cl)c1)c1cccc(OC(F)F)c1,-14%,-43%,?,-7%,0%[9.22 µM],8%
CCC1S/C(=N/C(=O)NC2CCCCC2)NC1=O (stereo not drawn),-14%,-9%[1.9 µM],-5,-3%,-5%,-11%
COc1ccc(S(=O)(=O)Nc2cccc(F)c2C)cc1C(=O)N1CCOCC1,nt,-2%,nt,13%,-21%,7%
COCCn1c(SCC(=O)Nc2nnc(C)s2)nnc1-c1cc2ccccc2cc1O,?,-25%,-91*,?,2%,-24%
CCCC(C(=O)O)N1C(=O)/C(=C/c2cccn2C)SC1=S (stereo not drawn),18µM*,6%[10 µM],?,-2%,?,187%
COc1cccc(Cn2c(=O)c(-c3ccccc3)nc3cncnc32)c1,nt,7%,nt,?,nt,-8%
C[N+](C)(C)CC/C=C1/c2ccccc2CSc2ccccc21,0%,-5%[10 µM],156,?,-2%,2.2µM*
CC(C)c1nc2sc3c(c2c(=O)o1)CCCC3,-27%,-6%,-94*,0%,-3%[9.22 µM],5%
CN(C)C(=O)c1ccc(-c2nc(NCc3cccs3)c3ccccc3n2)cc1,16µM*,-18%,nt,1%,nt,10%
CC(NC(=O)/C=C/c1cnc2ccccc2n1)C12CC3CC(CC(C3)C1)C2 (stereo not drawn),-1%,-4%[1.9 µM],11,-6%,?,-4%
CC1=C(C(=O)OCC2CCCO2)C(c2ccc(C)o2)C2=C(CC(c3ccc(N(C)C)cc3)CC2=O)N1 (stereo not drawn),-8%,4%[0.074 µM],13,10µM*,-4%,-9%
Cc1ccn2c(C(=O)NN=C3CCN(C)CC3)c(C)nc2c1,nt,-9%,nt,2.2µM*,-1%,-1%
SMILES,HPGD inh,HTT cytoprotect,PNC assembly inh,ALDH1A1 inh,HttQ103 aggreg,RGS12 GoLoco inh
COc1ccccc1C1CCN(c2ccc([N+](=O)[O-])c(OC)c2)CC1,nt,?,nt,1%,1%[9.22 µM],6%
O=C(CCc1nnc(-c2ccccc2)o1)c1ccc(Cl)cc1,nt,-16%[10 µM],nt,9%,-12%[9.22 µM],1%
O=C(C1CCN(Cc2ccccc2)CC1)N1CCCC1,-11%,25%[10 µM],0,-5%,7%,-15%
Cc1ccsc1C1C2=C(CC(C)(C)CC2=O)Nc2ncnn21 (stereo not drawn),?,-9%,5,11µM*,11%,110%
CCOC(=O)N1CCc2c(sc(NC(=O)c3ccc(Cl)s3)c2C(N)=O)C1,32µM*,-4%,38,19µM*,12%,64%
CCC(C)(C)c1ccc(OCCCC[n+]2ccc(C)cc2)c(C(C)(C)CC)c1,nt,-80%,nt,-8%,18µM*,-4%
Cc1ccc(C)c(C(=N)c2ccccc2Cc2ccccc2)c1,2%,10%[10 µM],nt,8%[13.5 µM],nt,10%[14.2 µM]
COc1ccc(NC2c3ncccc3C(=O)N2Cc2ccccc2)c(OC)c1 (stereo not drawn),-18%,0%[10 µM],-100*,-17%,3%,-12%
COc1ccc([C@H]2[C@@H]3C=CCC[C@@]3(C)C(=O)N2Cc2ccccc2)cc1Cl,nt,-6%[10 µM],nt,nt,4%[9.22 µM],5%
S=c1[nH]nc(Cc2noc3ccccc23)n1-c1ccccc1,nt,-26%,nt,-2%,-1%,-2%
O=C(C1CCN(S(=O)(=O)N2CCC3(CC2)OCCO3)CC1)N1CCOCC1,-3%,6%,6,4%,-2%,-2%
Cc1cc(C)n(S(=O)(=O)c2ccccc2)n1,nt,-7%[10 µM],nt,nt,0%[9.22 µM],-1%
N#CC1=C(N)OC2=C(C(=O)CCC2)C1c1ccccc1 (stereo not drawn),-14%,-13%[10 µM],30,-13%,18%,4%
CCCC(CCC)=NNC(=O)CN(Cc1ccccc1)S(=O)(=O)c1ccccc1,-14%,-12%[10 µM],0,8.9µM*,6%,4%
CC(=O)c1ccc(NC(=S)NNC(=O)NC2CCCCC2)cc1,nt,-17%,nt,1µM*,29%,-12%
Cc1nc2ccccc2c(=O)n1/N=C/c1ccc2ccccc2c1O,nt,18%[10 µM],nt,nt,1%[9.22 µM],6%
COc1ccc(S(=O)(=O)N2CCCC2C(=O)Nc2ccc(C(C)=O)cc2)cc1 (stereo not drawn),-12%,5%,?,?,-16%,-7%
CCN1C(=O)N[C@@H](c2cccc(C(F)(F)F)c2)C(C(C)=O)=C1C,-1%,-10%[10 µM],nt,15%[13.5 µM],nt,3%[14.2 µM]
Nc1ncnc(NCc2ccc(F)cc2)c1[N+](=O)[O-],nt,-14%[10 µM],nt,8%,?,11%
COc1ccc(CNC(=O)c2sc(=S)n(-c3ccccc3)c2N)cc1,nt,-13%[10 µM],nt,nt,-17%[9.22 µM],-6%
